Laboratory results reported in PubChem BioAssay (EPA / NIEHS).
Activity calls are given as the source filed them. The calls were made as follows: active = hit-call score of the fitted dose curve at least 0.9, where 1 is the maximum; inactive = score below 0.9.

Read-out: MicroRNA 122 (MIR122), gene 406906
Test: LTEA_HepaRG_MIR122: Life Technologies and Expression Analysis (LTEA) Assay for MicroRNA 122 (MIR122) using HepaRG (AID 2283516)
Settings: mRNA level, 48 h; actives raise or lower the signal
Experimental: LTEA_HepaRG is a cell based, multiplexed-readout assay that uses HepaRG, a human liver cell line, with measurements taken at 48 hours after chemical dosing on a 96-well plate.LTEA_HepaRG_MIR122 is one of 102 assay component(s) measured in the LTEA HepaRG cell culture assay. It is a marker of MicroRNA.Data from the assay component LTEA_HepaRG_MIR122 was analyzed into 1 endpoint. This assay endpoint, LTEA_HepaRG_MIR122, was analyzed with bidirectional fitting relative to DMSO as the negative control and baseline of activity. Using a type of inducible reporter, measures of mRNA induction for gain or loss-of-signal activity can be used to understand regulation of transcription factor activity. To generalize the intended target to other relatable targets, this assay endpoint is annotated to the microrna intended target family, where the subfamily is post-transcriptional regulation.
A total of 1060 chemcials from the ToxCast library were tested in eight-point concentration-response experiments. Cell culture and cytotoxicity assays were conducted at Thermo Fisher Scientific's Custom Services facility (Madison, WI). A single lot of human HepaRG cells (Thermo Fisher Scientific, Frederick, MD) was used for the cell culture experiments. 96-well format collagen type I coated plates of human HepaRG cells were prepared using established methods. Briefly, cryopreserved HepaRG cells were thawed, plated at a density of approximately 100,000 cells/well in HepaRG Thaw, Plate, and General Purpose media (HPRG770, Thermo Fisher Scientific), and incubated for 48 hours. 0.5% DMSO was selected as vehicle control to balance the requisite need of DMSO in HepaRG cultures to maintain differentiation (for example, baseline metabolism, proportions of hepatocytes vs. cholangiocytes), while enabling further hepatic receptor pathway activation (for example, PXR and CAR) in response to chemical exposure. 48 hours after plating, the culture medium was replaced with HepaRG Serum-Free Incudtion Media. Cells were exposed to each test chemical in duplicate and maintained in CO2 incubators for another 48 hours. Chemical plates were thawed to room temperature and 200x concentrations of treatment groups were prepared. 8-point conentration-reponse curves were made with the highest exposure at 100 uM, followed by half-log dilutions, all in 0.5% DMSO. Each test plate contained variouse controls, induction positive controls (1mM phenobarbital), cytotoxicity positive controls ([…] aflatoxin B1), vehicle controls (0.5% DMSO), and total lysis controls (0.5% DMSO). Cell morphology images were taken using an Essen IncuCyte FLR automated microscope, with six 96-well plates imaged in about 24 minutes. Images were captured and exported and JPEG files. Spent culture media was transfered to black-well plates for the LDH assay, and remaining media was sorted at -80 C for later use. Cells were treated with RLT buffer and frozen until shipped for gene expression analysis. Total RNA was isolated from the cell suspension in 75 uL of Buffer RLT (Qiagen, Germantown, MD 20874) by Quintiles/Expression Analysis (Durham, NC) using a custom isolation procedure. Total RNA from each plate well was transferred to a preamplification plate. Fluidigm's 96.96 Dynamic ArrayTM (Fluidigm, Amsterdam, the Netherlands) technology was used for gene expression analyses by quantitative reverse transcription polymerase chain reaction (qRT-PCR, performed by Quintiles/Expression Analysis, Durham, NC)89. Standard TaqManTM Assays (Applied Biosystems/ThermoFisher Scientific, Foster City, CA) were used to assess the expression of 93 genes selected based on their selectivity and sensitivity to important hepatic receptors known to be modulated by environmental chemicals; importance in human hepatocyte functionality; and hepatotoxicity. […]

| Structure (SMILES) | outcome | AC50 |
| --- | --- | --- |
| C[C@]12C=CC(=O)C=C1CC[C@@H]1[C@@H]2C(=O)C[C@@]2(C)[C@H]1CC[C@]2(O)C(=O)CO | inactive | – |
| CN1CCCC1=O | inactive | – |
| Cc1cccc(C)c1O | inactive | – |
| CCCCOC(=O)CCCCCCCCC(=O)OCCCC | inactive | – |
| O=[N+]([O-])C(CO)(CO)CO | inactive | – |
| NC(=O)Cn1c(=O)cc(CCN2CCN(c3nccc4sccc34)CC2)c2ccc(F)cc21 | inactive | – |
| Cc1ccc(C)c(O)c1C | inactive | – |
| CN1CCN(Cc2cc(-c3ccc4[nH]c(=O)oc4c3)co2)[C@@H](c2ccc(F)cc2)C1 | inactive | – |
| CCCCCCCCCCCCCCCCCC(=O)O | inactive | – |
| Cc1ccc(C)c(C)c1 | inactive | – |
| CN[C@H]1CC[C@@H](c2ccc(Cl)c(Cl)c2)c2ccc(S(N)(=O)=O)cc21 | inactive | – |
| Cc1ccc(C(C)C)c(O)c1 | inactive | – |
| CCCCCCCCCCC | inactive | – |
| Nc1ccc2c(c1)C(=O)c1ccccc1C2=O | – | 4.24 µM (active) |
| CCCCCCCCCCCC(=O)OC | inactive | – |
| CC(C)c1ccc(C(=O)N=C(N)N)cc1S(C)(=O)=O | – | 0.334 µM (active) |
| CC(C)(C)c1cc(O)c(C(C)(C)C)cc1O | – | 79.8 µM (active) |
| Cc1ccc(Cl)cc1 | inactive | – |
| Nc1ccc(S(=O)(=O)c2ccc(N)cc2)cc1 | inactive | – |
| OC[C@@H](O)[C@@H](O)[C@H](O)[C@H](O)CO | inactive | – |

| Structure (SMILES) | outcome | AC50 |
| --- | --- | --- |
| CC1(C)NC(=O)NC1=O | inactive | – |
| CNCc1cc(F)ccc1Oc1ccc(Cl)c(Cl)c1 | – | 81.8 µM (active) |
| O=C(O)CCCCC(=O)O | inactive | – |
| CCCCCC(=O)O | inactive | – |
| Cc1ccccc1Cl | inactive | – |
| C=CCc1ccc(O)c(OC)c1 | inactive | – |
| CCNc1cccc(C)c1 | inactive | – |
| Oc1ccc2ccccc2c1N=Nc1ccccc1 | – | 9.92 µM (active) |
| COCCOCCOC | inactive | – |
| CCCCCCCCCCCCCO | inactive | – |
| CCCCCCOCCO | inactive | – |
| O=C(O)Cc1ccccc1Nc1c(Cl)cccc1Cl | inactive | – |
| CCOc1ccc2c(c1)C(C)=CC(C)(C)N2 | inactive | – |
| Cc1ccc(N(C)C)cc1 | inactive | – |
| Nc1nc(N)c2nc(CNc3ccc(C(=O)N[C@@H](CCC(=O)O)C(=O)O)cc3)cnc2n1 | inactive | – |
| NS(=O)(=O)c1cc2c(cc1Cl)NCNS2(=O)=O | inactive | – |
| CCCCN(CCCC)CCCC | inactive | – |
| Nc1ccccc1N | – | 71.4 µM (active) |
| Cc1nc(-c2ccc3c(c2)CCN(CCC2CCC(NC(=O)/C=C/c4ccc(F)cc4)CC2)CC3)no1 (stereo not given) | inactive | – |
| CC(=O)Oc1ccccc1C(=O)O | inactive | – |
